# From PubChem BioAssay (EPA / NIEHS)
# Activity calls are given as the source filed them. The calls were made as follows: active = hit-call score of the fitted dose curve at least 0.9, where 1 is the maximum; inactive = score below 0.9.
# What was measured:
# [1] = BSK_CASM3C_SRB: Viability Assessment in the BioMAP Diversity Plus: CASM3C Assay (AID 2283050); conditions: primary human coronary artery smooth muscle cells;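 also: cells exposed to compound for 24 h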
# [2] = read-out: Thrombomodulin, THBD (gene 7056); experiment: BSK_CASM3C_Thrombomodulin: BioMAP Diversity Plus: CASM3C Assay for Thrombomodulin Biomarker Activity (AID 2283051); conditions: primary human coronary artery smooth muscle cells; actives raise or lower the signal;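 also: thrombomodulin protein level measured by ELISA 24 h after dosing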
# [3] = read-out: Tissue Factor, F3 (gene 2152); experiment: BSK_CASM3C_TissueFactor: BioMAP Diversity Plus: CASM3C Assay for Tissue Factor Biomarker Activity (AID 2283052); conditions: primary human coronary artery smooth muscle cells; actives raise or lower the signal;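 also: cell surface tissue factor protein level read by ELISA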
# [4] = read-out: Interferon-gamma inducible Protein 10 (IP10), CXCL10 (gene 3627); experiment: BSK_hDFCGF_IP10: BioMAP Diversity Plus: hDFCGF Assay for Interferon-gamma inducible Protein 10 (IP10) Biomarker Activity (AID 2283053); conditions: primary human foreskin fibroblasts; actives raise or lower the signal
# In short: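 Primary foreskin fibroblasts, human; 24 h compound exposure; IP-10 by ELISA; bidirectional fit vs DMSO.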
# [5] = read-out: Urokinase-type plasminogen activator receptor (uPAR), PLAUR (gene 5329); experiment: BSK_CASM3C_uPAR: BioMAP Diversity Plus: CASM3C Assay for Urokinase-type plasminogen activator receptor (uPAR) Biomarker Activity (AID 2283054); conditions: primary human coronary artery smooth muscle cells; actives raise or lower the signal;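 also: cell-surface uPAR protein level quantified by ELISA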
# [6] = read-out: Vascular cell adhesion molecule 1 (VCAM1), VCAM1 (gene 7412); experiment: BSK_CASM3C_VCAM1: BioMAP Diversity Plus: CASM3C Assay for Vascular cell adhesion molecule 1 (VCAM1) Biomarker Activity (AID 2283055); conditions: primary human coronary artery smooth muscle cells; actives raise or lower the signal;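 also: VCAM-1 protein level quantified by ELISA on the cells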
# [7] = read-out: Collagen III, COL3A1 (gene 1281); experiment: BSK_hDFCGF_CollagenIII: BioMAP Diversity Plus: hDFCGF Assay for Collagen III Biomarker Activity (AID 2283056); conditions: primary human foreskin fibroblasts; actives raise or lower the signal
# In short: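 hDFCGF primary human dermal fibroblasts; 24 h chemical exposure; collagen III by ELISA; bidirectional curve fit vs DMSO baseline (gain or loss of signal).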
# [8] = read-out: Interleukin-8 (IL8), CXCL8 (gene 3576); experiment: BSK_hDFCGF_IL8: BioMAP Diversity Plus: hDFCGF Assay for Interleukin-8 (IL8) Biomarker Activity (AID 2283058); conditions: primary human foreskin fibroblasts; actives raise or lower the signal
# In short: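 ELISA read-out of IL-8 from primary human foreskin fibroblast cultures taken 24 h after dosing; values are bidirectional fits relative to DMSO vehicle.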
# [9] = BSK_hDFCGF_Proliferation: Cell Proliferation Assessment in the BioMAP Diversity Plus: hDFCGF Assay (AID 2283059); conditions: primary human foreskin fibroblasts;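 also: curves fitted for both rise and fall of signal versus DMSO baseline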
# In short: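 Sub-confluent human foreskin fibroblast cultures receive test chemical […]. Relative cell number is quantified by sulforhodamine B staining (0.1%, after 10% TCA fixation) at 560 nm, with bidirectional fitting referenced to DMSO.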
# [10] = read-out: Macrophage colony-stimulating factor (MCSF), CSF1 (gene 1435); experiment: BSK_hDFCGF_MCSF: BioMAP Diversity Plus: hDFCGF Assay for Macrophage colony-stimulating factor (MCSF) Biomarker Activity (AID 2283060); conditions: primary human foreskin fibroblasts; actives raise or lower the signal
# In short: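 ELISA read-out of M-CSF in human dermal foreskin fibroblast cultures, 24 h after chemical dosing; gain or loss of signal fitted bidirectionally relative to DMSO baseline.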
# [11] = BSK_hDFCGF_SRB: Viability Assessment in the BioMAP Diversity Plus: hDFCGF Assay (AID 2283061); conditions: primary human foreskin fibroblasts;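 also: cells exposed to compound for 24 h before the read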
# In short: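 Primary human foreskin fibroblasts; 24 h post-dose; fixed 10% TCA, stained 0.1% SRB, A560 read; total protein as overt cytotoxicity measure; curves fit bidirectionally vs DMSO control.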
# [12] = read-out: TIMP metallopeptidase inhibitor 1 (TIMP1), TIMP1 (gene 7076); experiment: BSK_hDFCGF_TIMP1: BioMAP Diversity Plus: hDFCGF Assay for TIMP metallopeptidase inhibitor 1 (TIMP1) Biomarker Activity (AID 2283062); conditions: primary human foreskin fibroblasts; actives raise or lower the signal
# In short: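 ELISA readout of TIMP-1 from human dermal foreskin fibroblast cultures 24 h post-dosing. Curves were fitted in both directions against DMSO baseline, with SRB total-protein staining in parallel cultures as a cytotoxicity check.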
# [13] = read-out: Monokine induced gamma interferon (MIG), CXCL9 (gene 4283); experiment: BSK_hDFCGF_MIG: BioMAP Diversity Plus: hDFCGF Assay for Monokine induced gamma interferon (MIG) Biomarker Activity (AID 2283063); conditions: primary human foreskin fibroblasts; actives raise or lower the signal
# In short: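 Fibroblasts (human foreskin, primary) dosed, 24 h, MIG by ELISA; fit bidirectional vs DMSO.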
# [14] = read-out: Matrix Metallopeptidase 1 (MMP1), MMP1 (gene 4312); experiment: BSK_hDFCGF_MMP1: BioMAP Diversity Plus: hDFCGF Assay for Matrix Metallopeptidase 1 (MMP1) Biomarker Activity (AID 2283064); conditions: primary human foreskin fibroblasts; actives raise or lower the signal
# In short: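 Primary human foreskin fibroblasts in the hDFCGF system were dosed with test chemical, and MMP1 was measured by ELISA 24 h later. Values come from bidirectional curve fitting against the DMSO baseline.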
# [15] = read-out: Vascular cell adhesion molecule 1 (VCAM1), VCAM1 (gene 7412); experiment: BSK_hDFCGF_VCAM1: BioMAP Diversity Plus: hDFCGF Assay for Vascular cell adhesion molecule 1 (VCAM1) Biomarker Activity (AID 2283065); conditions: primary human foreskin fibroblasts; actives raise or lower the signal
# In short: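 ELISA read-out of VCAM-1 on human skin fibroblasts, 24 h post-dose; gain or loss of signal fitted bidirectionally against DMSO baseline.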
# [16] = read-out: Plasminogen activator inhibitor-1 (PAI1), SERPINE1 (gene 5054); experiment: BSK_hDFCGF_PAI1: BioMAP Diversity Plus: hDFCGF Assay for Plasminogen activator inhibitor-1 (PAI1) Biomarker Activity (AID 2283066); conditions: primary human foreskin fibroblasts; actives raise or lower the signal
# In short: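 Primary dermal fibroblasts (human foreskin), hDFCGF system; compound 24 h; PAI-1 by ELISA; bidirectional fit vs DMSO control.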
# [17] = read-out: Intercellular Adhesion Molecule 1 (ICAM1), ICAM1 (gene 3383); experiment: BSK_KF3CT_ICAM1: BioMAP Diversity Plus: KF3CT Assay for Intercellular Adhesion Molecule 1 (ICAM1) Biomarker Activity (AID 2283067); conditions: primary human keratinocytes with fibroblasts; actives raise or lower the signal
# In short: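 ELISA readout of ICAM-1; KF3CT human skin co-culture (keratinocytes + foreskin fibroblasts), 24 h post-dose; gain/loss fit vs DMSO baseline.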
# [18] = read-out: Interferon-gamma inducible Protein 10 (IP10), CXCL10 (gene 3627); experiment: BSK_KF3CT_IP10: BioMAP Diversity Plus: KF3CT Assay for Interferon-gamma inducible Protein 10 (IP10) Biomarker Activity (AID 2283068); conditions: primary human keratinocytes with fibroblasts; actives raise or lower the signal
# In short: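 ELISA read-out of IP-10 after 24 h chemical dosing of human skin primary co-culture (keratinocytes, foreskin fibroblasts). Gain or loss of signal relative to DMSO, bidirectional curve fit.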
# [19] = BSK_KF3CT_SRB: Viability Assessment in the BioMAP Diversity Plus: KF3CT Assay (AID 2283069); conditions: primary human keratinocytes with fibroblasts;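 also: total protein by sulforhodamine B staining as a cytotoxicity measure; read 24 h after compound addition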
# In short: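 Human primary keratinocyte plus foreskin fibroblast co-culture exposed to chemicals for 24 h. Total protein measured by 0.1% sulforhodamine B staining after 10% TCA fixation, read at 560 nm; bidirectional fitting versus DMSO baseline.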
# [20] = read-out: Epidermal growth factor receptor (EGFR), EGFR (gene 1956); experiment: BSK_hDFCGF_EGFR: BioMAP Diversity Plus: hDFCGF Assay for Epidermal growth factor receptor (EGFR) Biomarker Activity (AID 2283057); conditions: primary human foreskin fibroblasts; actives raise or lower the signal
# In short: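 hDFCGF system, primary human foreskin fibroblasts; compound 24 h; EGFR measured by ELISA; DMSO = negative control/baseline; bidirectional fitting.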
smiles,measurement,setting,value
CC(C)C(=O)Nc1ccc([N+](=O)[O-])c(C(F)(F)F)c1,outcome,[1],inactive
same,outcome,[2],inactive
same,outcome,[3],inactive
same,outcome,[4],inactive
same,outcome,[5],inactive
same,outcome,[6],inactive
same,AC50,[7],31.7 µM (active)
same,outcome,[8],inactive
same,outcome,[9],inactive
same,outcome,[10],inactive
same,outcome,[11],inactive
same,outcome,[12],inactive
same,outcome,[13],inactive
same,outcome,[14],inactive
same,outcome,[15],inactive
same,outcome,[16],inactive
same,outcome,[17],inactive
same,outcome,[18],inactive
same,outcome,[19],inactive
Cn1c(=O)c2[nH]cnc2n(C)c1=O,outcome,[1],inactive
same,outcome,[2],inactive
same,outcome,[3],inactive
same,outcome,[4],inactive
same,outcome,[5],inactive
same,outcome,[6],inactive
same,outcome,[7],inactive
same,outcome,[20],inactive
same,outcome,[8],inactive
same,outcome,[9],inactive
same,outcome,[10],inactive
same,outcome,[12],inactive
same,outcome,[13],inactive
same,outcome,[14],inactive
same,outcome,[15],inactive
same,outcome,[16],inactive
same,outcome,[17],inactive
same,outcome,[18],inactive
same,outcome,[19],inactive
CCCOc1ccc(S(=O)(=O)N2CCN(CC)CC2)cc1-c1nc2c(CC)n(Cc3ccccn3)nc2c(=O)[nH]1,outcome,[1],inactive
same,outcome,[2],inactive
same,outcome,[3],inactive
same,outcome,[4],inactive
same,outcome,[5],inactive
same,outcome,[6],inactive
same,outcome,[7],inactive
same,outcome,[20],inactive
same,outcome,[8],inactive
same,outcome,[9],inactive
same,outcome,[10],inactive
same,outcome,[11],inactive
same,outcome,[12],inactive
same,outcome,[13],inactive
same,outcome,[14],inactive
same,outcome,[15],inactive
same,outcome,[16],inactive
same,outcome,[17],inactive
same,outcome,[19],inactive
